# The list is not random: actives were taken first. Their share in the collection is about 1.6%.
# eIF4H inh: inhibitors of RNA binding by human eIF4H. eIF4H fluorescence polarization binding assay. Q15056. hit rate 0.94% among 290,000. inhibition, % at 35 µM;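 also: calls also rest on retests at 20 µM and on dose response follow-up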
# PERK inhibitor: human PERK inhibition, primary cell-based screen | CHO PERK-DD fusion, SEAP luminescence translation reporter | inhibition, % at 5.6 µM | hit rate 0.17% among 220,000;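 active = inhibition above the mean inhibition of all tested compounds plus 3 SD, set separately per screening campaign, cut at about 2.9% in these data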;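 also: PERK kinase domain activated by AP20187 dimerizer at 100 nM; 0% = DMSO with dimerizer and 100% = rapamycin at 8.4 µM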
# PABP polyA inh: PABP-poly(A) binding inhibition; calls only at 35 µM; PABP-poly(A) RNA binding, fluorescence polarization; P11940; hit rate 1% among 290,000; AID 2014;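 also: calls also rest on retests at 20 µM and on dose response follow-up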
# MLLE-PAM2 inh: blocks PAM2 peptide binding to the PABP1 MLLE domain | AID 588489 | hit rate 0.36% among 360,000 | GST-MLLE / FITC-PAM2 fluorescence polarization | inhibition, % at 20 µM | P11940; in the data active = inhibition above about 35%, passing the limit was not always enough;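 also: plate controls were DMSO wells with GST-MLLE for no effect and wells lacking GST-MLLE protein for full effect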
# eIF4E 4G PPI: inhibitors of eIF4E and eIF4G interaction in translation initiation; AID 782; TR-FRET eIF4E-eIF4GI(517-606) binding, 2 h; inhibition, % at 21.7 µM; hit rate 0.37% among 220,000;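 active = inhibition above about 30%, limit read from the data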;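 also: 0% = full FRET control wells and 100% = background wells lacking eIF4GI fragment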
# Active calls of the source: *; i = inactive; ? = inconclusive; . = no result shown; + = active, no number; [ ] = remark or other dose. Unless noted, no rule for the calls is given here.
SMILES,eIF4H inh,PERK inhibitor,PABP polyA inh,MLLE-PAM2 inh,eIF4E 4G PPI
CCCCN1Cc2c(nc3cc(-c4ccco4)[nH]n3c2=O)C1=O,88.1*,0.7,+,3.2,2.1
O=C(NC1CCN(C(=O)C2CCCCC2)CC1)c1ccccc1,0.2,0.0,i,-7.5,-2.0
Cc1ccc(C(=O)O)cc1NC(=O)CCc1c(C)noc1C,.,.,.,-2.2,.
Clc1ccc(C2Nc3cccc4cccc(c34)N2)c(Cl)c1,.,.,.,29.2,.
CN1C(=O)c2ccc(N3CCCC3)cc2C1=O,71.5*,-0.1,+,9.8,0.1
COC/C=C/C1=CC2=CC(=O)C(C)(OC(=O)c3cnc4ccccc4n3)C(=O)C2=CN1c1ccc(OC)cc1 (centres undefined),.,.,.,5.0,.
CCc1ccc(NC(=S)Nc2ccc3[nH]c(=O)[nH]c3c2)cc1,1.7*,3.0*,+,21.6,-1.4
CC1CCCC(C)N1CCCNC(=O)Cn1c(=O)c2cccn2c2cccnc21 (centres undefined),15.0,.,i,15.2,.
COc1ccc(/C=N/NC(=O)Cc2n[nH]c(=O)[nH]c2=O)cc1,-4.7,3.0*,i,-2.6,-3.1
COc1ccc(C(C(=O)NC2CCCC2)N(C(=O)c2snc(C(N)=O)c2N)c2cccc(O)c2)cc1 (centres undefined),68.1*,.,i,-8.9,.
Nc1cccc2c(=O)c3ccccc3[nH]c12,91.9*,.,+,-51.3,.
O=c1c2c([N+](=O)[O-])cc([N+](=O)[O-])cc2sn1Cc1ccccc1,-1.3,.,i,33.2,.
Cc1ccc(/C=N/Nc2ncnc3nc[nH]c23)cc1,-3.3,-0.3,i,34.1,-2.1
COc1ccc(/C=N/NC2=NCCCCC2)c(OC)c1,+,-0.2,+,-0.9,-0.9
c1ccc2[nH]c(NCCCN3CCOCC3)nc2c1,-2.1,-0.3,i,-4.3,3.0
CC(=O)OC(C)=O,.,.,.,2.5,.
O=C(NC1CCCCC1)C(Cc1ccccc1)NS(=O)(=O)c1cccs1 (centres undefined),5.8,0.2,i,-5.9,0.2
COc1ccc(NC(=O)CNS(=O)(=O)c2ccc(Cl)cc2)cc1,2.6,-0.1,i,13.6,-1.4
COC(=O)c1sc(=S)sc1C(=O)OC,7.9,0.7,i,52.3*,6.7
CCCN1C(=O)C2(C(C(=O)c3ccc(C)o3)=C(O)C(=O)N2CCCOC)c2ccccc21 (centres undefined),2.4,1.2,i,-2.4,96.2*
Cn1cnc(S(=O)(=O)N2CCc3ccccc32)c1,7.3,3.1*,i,-1.9,-5.9
CCCCN1C(=O)/C(=C2/Sc3ccccc3N2C)S/C1=N\c1ncn[nH]1,?,1.0,?,-49.1,1.6
COc1cc(/C=C2\CCc3c2nc2ccccc2c3C(=O)O)cc(OC)c1OC,86.7*,0.2,+,2.3,27.6
Cc1cc2c(cc1S(=O)(=O)N1CC(C)CC(C)C1)OCC(=O)N2 (centres undefined),-5.0,.,i,4.8,.
O=C1c2nc3cc(-c4ccco4)[nH]n3c(=O)c2CN1C1CCCCC1,50.0*,1.2,+,12.3,-1.1
SMILES,eIF4H inh,PERK inhibitor,PABP polyA inh,MLLE-PAM2 inh,eIF4E 4G PPI
O=S(=O)(NC(=S)c1ccccc1)c1ccccc1,.,.,.,46.4*,.
CCn1cc(C(=O)Nc2ccccc2)c(=O)c2ccc(C)nc21,10.2,0.6,i,.,-0.5
Cc1cc(O)c(/C=N/OCc2ccc(Cl)cc2Cl)c(=O)o1,-9.5,0.5,i,-3.8,75.6*
O=C(O)CN1C(=O)C(=O)N(Cc2ccc(C(F)(F)F)cc2)C1=O,3.9,.,i,10.0,.
CC(=O)N1CCC2(CC1)C/C(=N\NC(=S)Nc1ccccc1F)c1cc(O)ccc1O2,9.9,0.3,i,25.2,-3.5
CNc1cc(C)nc(N2CCOCC2)n1,91.9*,-0.3,i,2.9,-2.7
CCn1c(CSc2nccn2C)nc2cc(C(=O)O)ccc21,114.8*,1.5,+,51.0*,6.6
O=C1NC2=C(C(=O)CCC2)C(c2ccccc2[N+](=O)[O-])N1 (centres undefined),107.3*,.,+,41.4*,.
N/C(=N\C(=S)Nc1ccccc1)c1ccccc1,-7.3,.,i,30.1,.
Cc1ccc(C)n1Cc1ccc(C(=O)O)cc1,93.0*,1.6,+,16.4,5.8
CN(C)c1ccc(N=Nc2ccc(C(=O)O)cc2)cc1,69.7*,.,+,-16.3,.
CCOC(=O)C1=C(CSc2nc(-c3ccncc3)ccc2C#N)OC(N)=C(C#N)C1c1cccnc1 (centres undefined),119.5*,0.7,+,0.8,2.3
CC(=O)c1ccc(S(=O)(=O)N2CCN(CC#N)CC2)cc1,-8.8,4.5*,i,10.0,2.2
CCOc1ccc(C(=O)NCC(c2ccco2)N2CCOCC2)cc1 (centres undefined),.,.,.,2.8,.
Cc1ccc(S(=O)(=O)N2CCCCC2)cc1NC(=O)c1ccc(Cl)nc1,.,.,.,2.2,.
CC(C)C(=O)Nc1cccc(NC(=S)NC(=O)c2ccc([N+](=O)[O-])cc2)c1,-9.9,0.4,i,-53.4,2.7
O=C(O)c1ccc(-c2ccc(/C=N/Nc3ccc([N+](=O)[O-])cc3)o2)cc1,45.2,-0.4,i,-139.9,8.9
O=C(CCCC(=O)N/N=C/c1ccccc1C(=O)O)N/N=C/c1ccccc1C(=O)O,-7.7,3.5*,i,-18.9,-3.5
CCOc1ccccc1-c1nc(-c2cc3ccccc3nc2OC)no1,54.3*,0.1,i,-20.1,-7.0
COc1ccccc1Cn1c(-c2ccco2)nc2nc3ccccc3nc21,.,-0.7,.,-32.8,.
Cc1cc(C(=O)NCc2ccccc2F)c2ccccc2n1,1.0,.,i,-46.6,.
CCOc1ccc(CCNC(=O)c2ccc(OCc3c(C)noc3C)cc2)cc1OCC,.,.,.,20.5,.
COc1ccc(C(=O)NC(=S)Nc2nc(C)c(C(=O)N(C)C)s2)cc1,6.4,0.6,i,44.5*,1.5
COc1ccc(CN2C[C@@H](CO)O[C@@H](n3cnc4c(N5CCN(CCO)CC5)ncnc43)C2)cc1,.,.,.,-2.8,.
O=C(CSc1nnc(-c2ccc(OC(F)F)cc2)o1)NC(=O)NCc1ccco1,65.9*,0.1,i,-128.8,6.4
CSc1ccc(C2Nc3cccc4cccc(c34)N2)cc1,90.3*,.,+,0.2,.
COC(=O)C(C(=O)OC)=C(/C=C/C=C/N(C)C)N(C)C,100.8*,0.5,+,21.8,-15.4
CC(C)c1ccc(S(=O)(=O)/N=C2/C=C(Sc3ncn[nH]3)C(=O)c3ccccc32)cc1,16.6,-0.4,i,18.9,20.6
Cc1cccc(C)c1NC(=O)CS(=O)CC(=O)NCCCc1ccccc1 (centres undefined),91.5*,-0.2,+,8.6,-2.0
COc1ccc(OC)c(NC(=S)NCc2ccc(S(N)(=O)=O)cc2)c1,1.8,1.3,i,14.9,-0.9

# Screening results deposited in PubChem BioAssay by several laboratories.
